In ChEMBL document CHEMBL4513216, “Probing the Open Global Health Chemical Diversity Library for Multistage-Active Starting Points for Next-Generation Antimalarials” (ACS Infect Dis, 2020) one finds INHIBITION data, which are given here for 54 molecules.

Molecules are shown by their SMILES. In all, about 69,000 compounds went through this assay and about 8,600 (12%) showed an effect of 50% or more. Many of the other results were omitted from the sample, so strong results are more common in it than they were.

The subject of the test is Plasmodium berghei. The test is described as follows: Screen against P. berghei liver stage (PbLuc), transformed with Luciferase, at 10uM. In kind it is functional, HepG2. Conditions: tested at 10 uM.
Consider `Cc1nc(CN2CCC(O)(c3ccccc3F)CC2)c2ccccn12`, for which the INHIBITION is recorded as 23.9%.

Consider `CN1N=C(C(=O)N(Cc2ccco2)C2CC2)CCC1=O`, for which the INHIBITION worked out at 19%.

As for `O=C(NCc1ccc(-n2cncn2)nc1)c1ccc2c(c1)CCC2`, the INHIBITION is on record as -45.9%.

`CC(C)(C)Oc1ccccc1CNC(=O)C1CCCOC1` (centres undefined): the INHIBITION turned out to be 29.8%.

Regarding `CCOC(=O)CCNC(=O)N1CCOC(Cc2cccc(OC)c2)C1` (centres undefined), the INHIBITION is 53.7%.

For the molecule `O=C(O)c1ccnc(SCc2ccccc2)c1`, the INHIBITION turned out to be 13.5%.

With `O=C(NCCCN1CCCCC1)c1ccc(-n2ccc3ccccc32)s1`, the INHIBITION is 84.5%.

In the case of `O=C(COc1ccccc1Cl)N1CCCC(n2ccnc2)C1` (centres undefined), the INHIBITION turned out to be 19.5%.

As to `COc1cccc(-n2cc(CN(C)Cc3ccnc(C(C)C)n3)cn2)c1`, the INHIBITION is 15.005%.

For the molecule `O=C(NCc1cccc(N2CC=CC2)c1)NC1CC1`, the INHIBITION was determined as -37.7%.

For the molecule `CCOC(=O)c1sc2ccsc2c1CNC(=O)C(C)(C)C#N`, the INHIBITION is recorded as 20.6%.

As for `Cc1ccc(NC(=O)CNC(C)CN2CCOCC2)c(F)c1` (centres undefined), the INHIBITION amounted to 41.5%.

For `Cc1c(C(=O)N[C@@H]2CC[C@@H](N3CCCC3)[C@@H]2O)[nH]c2ccc(F)cc12`, the INHIBITION is reported as 29.5%.

For `COc1ncccc1CNC(=O)N1CCC(CN2CCOCC2)CC1`, the INHIBITION is 29.4%.

Regarding `CCN(Cc1nc(COC)no1)C(=O)CCNC(=O)c1ccccc1F`, the INHIBITION came to 58.1%.

Turning to `CC(NCc1cc2cc(F)ccc2o1)c1nnc2n1CCCC2` (centres undefined), the INHIBITION stood at 35%.

On to `Cn1cc(CN2CC[C@@H](NS(C)(=O)=O)[C@@H]2Cc2cccnc2)cn1`, for which the INHIBITION came out at 54.4%.

For the molecule `Cc1cc(C)cc(CNC(c2ccccc2)c2nccn2C)c1` (centres undefined), the INHIBITION is on record as 41.15%.

For the molecule `Cc1cccc2nc(CN3CCCC3Cn3cccn3)cn12` (centres undefined), the INHIBITION is listed as 19.4%.

Take `Cc1cnn(CC2CCCN2C(=O)CCc2ccco2)c1` (centres undefined): the INHIBITION is listed as 45.9%.

As to `CC(NCc1cnc(N2CCN(C)CC2)nc1)c1ccc(F)cc1` (centres undefined), the INHIBITION is given as 26.5%.

Turning to `CS(=O)(=O)CCn1ccc(NC(=O)Cc2ccccc2F)n1`, the INHIBITION worked out at 21.2%.

`CC(C)c1nnc(NC(=O)N(C)Cc2ccc(C(N)=O)cc2)s1`: the INHIBITION is on record as 22.5%.

For the molecule `Cc1cc(N2CCCC2c2cc(Nc3cnccn3)nc(C)n2)ncn1` (centres undefined), the INHIBITION worked out at -50.2%.

With `CC(C)CC(NC(=O)Nc1ccc(F)c(Cl)c1)C(=O)O` (centres undefined), the INHIBITION is -20.3%.

With `O=C(CN1CCc2c(ncn2C2CC2)C1)NC1CCN(C2CC2)CC1`, the INHIBITION was 39.2%.

`CN(CC(=O)N1CCOCC(CO)C1)Cc1ccccn1` (centres undefined): the INHIBITION stood at 19.5%.

Regarding `CCc1ccccc1CN1CC[C@@]2(O)CCN(S(=O)(=O)N(C)C)C[C@H]2C1`, the INHIBITION was found to be 44.6%.

On to `Cn1nc(CNC(=O)c2ccc(OC(F)(F)F)cc2)c2c1CCOC2`, for which the INHIBITION is reported as -6.42%.

On to `Cc1nnc2n1CCN(C(=O)c1ccc(Cn3cccc3)cc1)C2`, for which the INHIBITION is -18.52%.

On to `CCOCCCNC(=O)c1nn(CC)cc1Cl`, for which the INHIBITION is 7.9%.

Take `CCN(CC)C(=O)COc1nc(C(C)C)no1`: the INHIBITION stood at 53.1%.

As to `CN1CCCC[C@@H]2[C@H]1[C@@H](c1ccccc1)CCN2C(=O)c1ccccc1`, the INHIBITION is reported as 59.7%.

On to `CNC(=O)C1(c2cnccn2)CCCN1C(=O)c1ccc(OC)cc1` (centres undefined), for which the INHIBITION was found to be 20.8%.

Turning to `Cc1nc(CN2CCN(C(C)c3nc(C(C)C)no3)CC2)oc1C` (centres undefined), the INHIBITION was determined as 6.7%.

`COc1ccc(C[C@H]2CN(c3nnc(C)s3)CC[C@H]2OC)cc1`: the INHIBITION was 61.9%.

In the case of `COCCn1ccc(NC(=O)Nc2cccnc2)n1`, the INHIBITION stood at 25.3%.

On to `Cc1ccc2c(n1)N(CCN(C)C)CCN(C(=O)N1CCOCC1)C2`, for which the INHIBITION was 18.3%.

`Cc1cccc(CN2CCC3(CC2)CN(c2cccnc2)C(=O)CO3)n1`: the INHIBITION worked out at 30.3%.

In the case of `CCN(CC)c1ccc(NC(=O)NCC2CCOC2)cn1` (centres undefined), the INHIBITION is -45.3%.

As to `CCOCC(=O)N1CCC2(CC1)CN(Cc1cccnc1)C(=O)CO2`, the INHIBITION is -47.9%.

In the case of `CCNC(=O)CC1CC2(CCN(C(C)=O)CC2)c2cc(F)ccc21` (centres undefined), the INHIBITION was 31.4%.

On to `CCS(=O)(=O)N1CCC2(CCCN(c3ncc(F)cn3)C2)C1` (centres undefined), for which the INHIBITION was determined as 55.5%.

On to `Nc1cc(CCC2CN(Cc3ccc(C(=O)O)cc3)CCO2)ccn1` (centres undefined), for which the INHIBITION is reported as 32.8%.

For the molecule `Cc1nnc(-c2cccc(C#N)c2)n1C1CCCN(C(C)C)C1=O` (centres undefined), the INHIBITION is recorded as -18.9%.

As for `O=C1NCC(c2ccc(F)cc2)Cc2[nH]c(CCN3CCCC3)nc21` (centres undefined), the INHIBITION is recorded as 43.9%.

`O=C(NCc1ccnc(OCC2CC2)c1)C1Cc2ccccc2O1` (centres undefined): the INHIBITION worked out at -39.6%.

Take `COCC(=O)N1CCO[C@]2(CCC[C@H]2COC)C1`: the INHIBITION is reported as 62.9%.

Consider `Cn1ncc(NC(=O)Cn2ccc(-c3ccc(F)cc3)n2)n1`, for which the INHIBITION is 52.2%.

`CC(NC(=O)COc1cccc[n+]1[O-])C1CC1` (centres undefined): the INHIBITION is given as 76.7%.

For `O=S(=O)(c1c(N2CCCC2)ccc2nonc12)N1CCCC1`, the INHIBITION was 17.7%.

`CCC1(CO)CCCN(C(=O)c2ccc(N3CCN(C)CC3)cc2)C1` (centres undefined): the INHIBITION is listed as 53.5%.

Turning to `O=C(CCc1cc2n(n1)CCCNC2)N1CCC(N2CCOC2=O)CC1`, the INHIBITION came out at -39.2%.

In the case of `O=C1NCc2ccccc2CC12CCN(Cc1c(F)cccc1Cl)C2` (centres undefined), the INHIBITION is -9.73%.
